Structures are written as SMILES. Values joined by “and” are separate entries in the source; they are usually repeats but may differ in a detail not shown here. Equal values may be shown once. For some of these results: Results with a measured potency or affinity are listed apart. The source holds several records for some structures; these can differ, active in one and inactive in another. Active and inactive are the calls of the source. Unless noted, the rule behind the calls is not given here.

The nature of experiment [1]: compounds altering circadian rhythm period length – cell-based, LOPAC library, luminescence reporter (AID 2774).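 Note: values are relative to mean of DMSO wells on each plate.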 The settings on record: circadian reporter cells, at 7 µM, actives lie on both sides.
Experiment [2] has as its system Hepatitis C virus NS3 helicase. Put plainly: blockers of NS3h binding to ssDNA – biochemical, fluorescence polarization, LOPAC1280 library, primary screen (AID 687035; in the data active = inhibition above about 37%). The settings on record: Purified HCV NS3 helicase, Cy5-dT15 ssDNA binding fluorescence polarization; stronger effect = higher value; concentration not given here.
Experiment [3] can be described thus: compounds altering Cy5-DNA-NS3h complex signal – biochemical, LOPAC1280, artefact control for HCV NS3 helicase inhibitor project (AID 687037). The settings on record: Cy5-DNA-NS3h complex fluorescence interference counterscreen.
Experiment [4] in a line: EMT-state selective cytotoxicity in co-culture – imaging, PC-3E GFP, TEM4-18 mCherry, primary screen (AID 1345086;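 active = compounds killing one labelled cell type while sparing the other, by normalised counts and ratio limits, not self-fluorescent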;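 for all read-outs here: cells exposed to compound for 72 h before imaging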;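 for red/green cell ratio (normalised): normalised mesenchymal count divided by normalised epithelial count so high means epithelial killing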). The settings on record: PC-3E GFP / TEM4-18 mCherry co-culture, imaging cell counts, at 1 µM; for red/green cell ratio (normalised): actives lie on both sides, counts scaled to control wells, 1 = unselective.
The test system of experiment [5] is Aerobactin synthetase IucA (Klebsiella pneumoniae). Kind of experiment: inhibition of K. pneumoniae IucA enzyme – biochemical, Tocris library, absorbance (AID 1345561).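 Note: 100% = enzyme without compound and 0% = no enzyme.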 The settings on record: purified IucA enzyme assay, absorbance (OD) read-out; stronger effect = lower value;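 tested at 8 µM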.
Experiment [6] is described as follows: viability loss with induced miR-34 in A549 – imaging, A549 dox-inducible miR-34, nuclei and caspase counts, primary screen (AID 1347080;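 active = compounds whose cell count with miR-34 switched on is under 0.7 times the count with it off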). The settings on record: A549 miR-34 inducible, Hoechst nuclei count, 48 h.
Experiment [7] is described as follows: galactose survival enhancers in mitochondrial complex I cybrids – cell-based, galactose medium, ATP luminescence, primary screen (AID 1645843;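 active = z-score of at least 1.8 in each of two replicates, scored against plate mean and spread of sample wells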;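 note: positive z means more ATP and so rescue of galactose-driven cybrid death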). The settings on record: complex I mutant cybrid cells, 72 h, stronger effect = higher value.
The nature of experiment [8]: yeast 75Q aggregation reduction – 75Q-TubU reporter (AID 1593). The settings on record: Yeast 75Q polyglutamine aggregation reporter.
A short description of experiment [9]: restoration of touch response, mutant HTT neurons – whole organism, C. elegans mechanosensory neurons, N-terminal huntingtin (AID 1599). The settings on record: C. elegans polyQ-huntingtin mechanosensory neurons, stronger effect = higher value.
Experiment [10] is described as follows: blockers of cytochrome c efflux from mitochondria – biochemical, purified mitochondria (AID 1603).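 Note: mouse liver mitochondria challenged with calcium chloride; signal normalized to the plate average as 100%.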 The settings on record: stronger effect = lower value.
Experiment [11] in a line: polyglutamine aggregate formation blockers (AID 1604). The settings on record: polyglutamine-induced protein aggregation inhibition assay; stronger effect = higher value; tested at 2.5 µM.
A short description of experiment [12]: glutamate transport activators, MN-1 cells, MN-1 cell line (AID 1612).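 Note: tested at 1 µM final; 0% = mean of DMSO vehicle wells on each plate; positive means more glutamate uptake than control and negative means less.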 The settings on record: MN-1 motor neuron cells, stronger effect = higher value.
The nature of experiment [13]: 75Q-TubH aggregate inhibition, S. cerevisiae, yeast (AID 1616). The settings on record: S. cerevisiae 75Q-TubH polyglutamine aggregation suppression; stronger effect = higher value.
A short description of experiment [14]: chitosan synthesis blockers in C. neoformans – flow cytometry, Cibacron Brilliant Red staining (AID 1347148).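 Note: compound exposure lasted three days at 37 degrees C.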 The settings on record: Cryptococcus neoformans chitosan, stronger effect = lower value; at 10 µM unless noted.
Experiment [15] in a line: blockers of polyQ-driven CASP3 activation – cell-based (AID 1583). The settings on record: polyglutamine-induced caspase-3 activation, cell assay; stronger effect = higher value;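 tested at 10 µM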.
Where [16] appears, read: measured here: epithelial PC-3E GFP cell survival.
Setting [17] is: measured here: mesenchymal TEM4-18 mCherry cell survival.
[18] abbreviates: stronger effect = lower value, cell number ratio, induced over uninduced.
Where [19] appears, read: measured here: relative caspase fold change +Dox/-Dox.
Where [20] appears, read: measured here: total cells with miR-34 induction, stronger effect = lower value.
The mark [21] stands for this setting: measured here: total cells without miR-34 induction.

For the compound `O=C(O)c1ccccc1Nc1cccc(OCc2ccc3ccccc3n2)c1`, the period change in experiment [1] was -0.125 h (inactive). The inhibition in experiment [2] was 0% (inactive). In experiment [3], the fluorescence ratio (interference) was 1 (inactive). The red/green cell ratio (normalised) in experiment [4] was 0.86 (inactive). Further, the normalised cell number in experiment [4] (setting [16]) was found to be 1.35; in experiment [4] (setting [17]), 1.16. In addition, the remaining activity in experiment [5] is 112% (inactive). Moreover, the fold change in experiment [6] (setting [18]) was 0.992 (inactive) and 0.929 (inactive); in experiment [6] (setting [19]), 0.944 and 0.452. Besides, the cell count in [6] (setting [20]) is 9820 and 8230; in experiment [6] (setting [21]) it was 9900 and 8860. The z-score in experiment [7] is 2.17 (active) and -0.695 (inactive).

Regarding `Cc1ccc(S[C@H]2OC(COCc3ccccc3)C(O)[C@@H]3OC(=O)N[C@H]23)cc1` (stereo not given in full), the red/green cell ratio (normalised) in experiment [4] is 1.07 (inactive). The values for the normalised cell number in experiment [4] (setting [16]) and in experiment [4] (setting [17]) were 0.9 and 0.96, respectively.

For the compound `C[C@H](Cc1cc(O)cc(O)c1C(=O)O[C@H](C)CC(=O)O[C@H](C)Cc1cc(O)cc(O)c1C(=O)O[C@H](C)CC1Cc2cc(O)cc(O)c2C(=O)O1)OC(=O)C[C@@H](C)O` (stereo not given in full), the red/green cell ratio (normalised) in experiment [4] is 0.98 (inactive). Besides, the normalised cell number in experiment [4] (setting [16]) was determined as 0.85; in experiment [4] (setting [17]), 0.83.

With `CC(C)=CCC[C@H](C)[C@H]1CC[C@]2(C)C[C@@H]3C(C)=CC(=O)[C@@H]3/C(C=O)=C\C[C@@H]12`, in experiment [4], the red/green cell ratio (normalised) is 0.9 (inactive). For the same compound, the values for the normalised cell number in experiment [4] (setting [16]) and in experiment [4] (setting [17]) were 1.16 and 1.04, respectively.

`C/C=C/CC(C)C(O)C1C(=O)NC(CC)C(=O)N(C)CC(=O)N(C)C(CC(C)C)C(=O)NC(C(C)C)C(=O)N(C)C(CC(C)C)C(=O)NC(C)C(=O)NC(C)C(=O)N(C)C(CC(C)C)C(=O)N(C)C(CC(C)C)C(=O)N(C)C(C(C)C)C(=O)N1C` (stereo not given): the score in [8] came out at 1.51. For the same compound, in experiment [9], the rescue above control worked out at 1.62. Further, the cytochrome c release ratio in experiment [10] is 0.93. The inhibition of aggregation in experiment [11] amounted to 77.8%. Besides, in experiment [12], the glutamate uptake change was -28.6%. In experiment [13], this compound returned an aggregation suppression score of 1.73. In addition, the period change in experiment [1] is -0.005 h (inactive). Also, the fluorescence ratio (interference) in experiment [3] is 0.9 (inactive). Further, the red/green cell ratio (normalised) in experiment [4] was 0.77 (inactive). The normalised cell number turned out to be 0.27 in experiment [4] (setting [16]) and 0.21 in experiment [4] (setting [17]). Moreover, the remaining activity in [5] is 111% (inactive). In addition, the fold change in experiment [6] (setting [18]) is 1.04 (inactive) and 1.06 (inactive) and 0.898 (inactive); in [6] (setting [19]), 1.1 and 0.674 and 2.07. Also, in experiment [14], the fold fluorescence is 18.1 [at 41.6 µM] (inactive).

For `O=C(O)CNc1ccc(Cl)cc1[N+](=O)[O-]`, the red/green cell ratio (normalised) in [4] is 1.05 (inactive). In addition, the normalised cell number was found to be 1.11 in [4] (setting [16]) and 1.17 in experiment [4] (setting [17]).

Consider `CC(C)C[C@@H](NC(=O)OCC1c2ccccc2-c2ccccc21)C(=O)O`, for which the inhibition in experiment [15] is -9.47%. In experiment [8], this compound came in with a score of -0.27. The rescue above control in [9] amounted to 2.38. The cytochrome c release ratio in experiment [10] is 0.77. Moreover, the inhibition of aggregation in experiment [11] was -14.3%. Further, the glutamate uptake change in [12] amounted to 4.64%. In [13], the aggregation suppression score was found to be 0.0751. Besides, the red/green cell ratio (normalised) in experiment [4] was 0.8 (inactive). Moreover, the figures for the normalised cell number in experiment [4] (setting [16]) and in experiment [4] (setting [17]) were 1.21 and 0.97, respectively. In [5], the remaining activity was 97.5% (inactive). The values for the fold change in experiment [6] (setting [18]) and in experiment [6] (setting [19]) were 0.883 (inactive) and 0.962, respectively. The cell count in experiment [6] (setting [20]) amounted to 8270; in experiment [6] (setting [21]), 9370. The z-score in experiment [7] is -0.5 (inactive).

These data come from PubChem BioAssay.
